# Test results as given in PubChem BioAssay (NCI).
# Several values for one entry are separate records, joined by “and”; a condition that tells them apart may be missing. Equal values may be shown once. Compounds without any hit were thinned out: in the full panel of roughly 83,000, 20% have a hit.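 Assay: single dose, 48 h. Readout: percent growth (0 = no net growth; negative = cell death). Active: <10.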 Unmarked numbers belong to inactive results. Activity calls are given as the source filed them.
# Tested on: HL-60(TB) leukemia
# Assay: NCI-60 one-dose screen, 48 h (100 = growth as untreated, 0 = no growth, -100 = all killed)
# Conditions: 10 µM unless noted
row,Compound,growth
1,Cc1c2ccccc2c(C)c2c1ccc1ccccc12,69.9%
2,C=C1C(=O)O[C@H]2[C@H]1CC/C(COC(=O)c1cccnc1)=C\CC[C@@]1(C)O[C@@H]21,2.18% (active)
3,COc1cccc(NC(=O)c2cccc(-c3cc(=O)c4c(OC)c(OC)c(OC)cc4o3)c2)c1,68.7%
4,COc1ccc(/C=C2\C(=O)N=C3N2NC(c2cc(Br)ccc2O)C=C(C)N3c2ccccc2)cc1 (centres undefined),99%
5,C=CC[N+]1(CC)CCN=C1CCCCCCCCCCCCCCCCC (centres undefined),-59.5% (active)
6,C=Cc1cc[n+](CCCCCCCCCCCC)cc1,80%
7,CCOC(=O)C#Cc1c(C(=O)OCC)nnn1[C@@H]1O[C@H](CO)[C@H]2OC3(CCCCC3)O[C@H]21,52.8%
8,O=C(Nc1ccc(-c2nc3cc4ccccc4cc3[nH]2)cc1)c1cccc(Br)c1,42.3%
9,CCc1ccccc1-n1c(-c2ccc(Cl)cc2)cc(-c2ccc(Cl)cc2)c(C#N)c1=O,82.7%
10,CCc1ccccc1NC(=O)/C(C#N)=C/c1ccc(OC)cc1,138%
11,FC(F)(F)c1ccc(-c2cnc(-c3nn[nH]n3)nc2NC2CCCCCC2)cc1,31.1% [50 µM]
12,CC1=CC(O)C2CC1C2(C)C (centres undefined),100% and 73.7%
13,Cc1ccc(-c2nnc(COc3ccc(-c4nnc(N)s4)cc3)o2)cc1,96.4%
14,CCOC(=O)C1CC(=O)c2cc(OC)c(OC)cc2C1 (centres undefined),97.6%
15,Nc1ccc(S(=O)(=O)O)c2ccc(N=Nc3ccc(N=Nc4ccc(S(=O)(=O)O)cc4)c4ccccc34)c(O)c12,70.5%
16,COc1ccc2c(c1)nnn1c3ncccc3c(N=O)c21,-39.8% (active)
17,O=C(Nc1cccc2ccccc12)NC1CC1,108%
18,N#CCN1C(=O)C2C3=C(CCCC3)SC2N=C1CN1CCCC1 (centres undefined),66.3%
19,COc1ccc(-n2c(C)nc3c(c(C)nn3-c3ccccc3)c2=O)cc1,-18.3% (active)
20,O=C(NC(=O)c1ccc(F)c(Cl)c1)NC1CC1,88.3% and 89%

row,Compound,growth
1,Cc1cc(O)c2c(c1O)C(=O)C13C(=C2O)C(=O)C2C(O)C1C1C(O)C3C(=O)C3=C(O)c4c(O)cc(C)c(O)c4C(=O)C321 (centres undefined),-19.7% (active)
2,COC(=O)CC[C@H](C)[C@H]1CC[C@H]2[C@@H]3CC[C@@H]4CC5(CC[C@]4(C)[C@H]3CC(=O)[C@]12C)Nc1ccccc1NC5=NC(C)(C)C (some centres undefined),43.6%
3,COc1cnc2c(c1)C(=O)c1c-2n(CCCNCCO)c(=O)c2ccncc12,16.1%
4,CCOC(=O)C(=Cc1cccc(Cl)c1)C(=O)OCC,-2% (active)
5,Oc1ccc(-c2nnc3c4[nH]ccc4ncn23)cc1,106%
6,O=C(/C=C/c1ccc(F)cc1)c1ccc(Nc2nc(NCCO)nc(Nc3ccc(Cl)cc3)n2)cc1,98.6%
7,CCN(CC)c1ccc2nc3ccc(=[N+](CC)CC)cc-3oc2c1,-12.7% (active)
8,CC1(C)C2CC1C1(/C=N\Nc3ccccc3)C(C2)C(C#N)(C#N)C1(C#N)C#N (centres undefined),89.9%
9,COc1cc(-c2nc3occn3c2-c2ccnc(NCCNS(=O)(=O)c3ccc(Cl)cc3)n2)ccc1F,100%
10,CC(=O)O[C@H]1CC[C@@]2(C)[C@@H](CC[C@@H]3[C@@H]2CC[C@]2(C)C=C(C=O)C[C@@H]32)C1,-37.5% (active)
11,O=S(=O)(c1ccccc1)n1cc2c(c1)-c1nc(Nc3ncccn3)sc1CC2,66.2%
12,CCCN(CCC)C(=O)c1ccc(C)cc1,100%
13,Cc1cc(N(CCCNc2ccnc3cc(Cl)ccc23)Cc2ccc3c(c2)OCO3)nc(N2CCOCC2)n1,-69.7% (active)
14,O=C(O)Cc1ccccn1,106%
15,CS(=O)(=O)c1ccc(-c2nc3cc(Cl)ccc3n2CC(=O)NO)cc1,91.9%
16,C[N+](C)(C)c1ncnc2nc[nH]c12,91.8%
17,N#CC1=C(N)Oc2cc(N)ccc2C1c1cccnc1 (centres undefined),96.6%
18,CCN(CC)CCNc1ccc(C)c2sc3ccccc3c(=O)c12 (tested in a mixture with another compound),10.1% and 15.3%
19,Cc1cccc(C)c1NC(=O)CN(CC(C)C)CC(O)COc1ccccc1 (centres undefined),98%
